How the values were obtained:
[1] = biological target: Serine/threonine-protein kinase 26 (Homo sapiens) (UniProt Q9P289); details: at 1 µM;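 also: mean inhibition of MST4 kinase activity, reported from the GSK PKIS inhibitor-set screening panel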
[2] = biological target: Serine/threonine-protein kinase PAK 1 (Homo sapiens) (UniProt Q13153); details: at 0.1 µM
[3] = biological target: Serine/threonine-protein kinase PAK 1 (Homo sapiens) (UniProt Q13153); details: at 1 µM
[4] = biological target: Serine/threonine-protein kinase PAK 2 (Homo sapiens) (UniProt Q13177); details: at 0.1 µM
[5] = biological target: Serine/threonine-protein kinase PAK 2 (Homo sapiens) (UniProt Q13177); details: at 1 µM
[6] = biological target: Serine/threonine-protein kinase PAK 3 (Homo sapiens) (UniProt O75914); details: at 0.1 µM
[7] = biological target: Serine/threonine-protein kinase PAK 3 (Homo sapiens) (UniProt O75914); details: at 1 µM
[8] = biological target: Serine/threonine-protein kinase PAK 5 (Homo sapiens) (UniProt Q9P286); details: at 0.1 µM
[9] = biological target: Serine/threonine-protein kinase PAK 5 (Homo sapiens) (UniProt Q9P286); details: at 1 µM
[10] = biological target: Serine/threonine-protein kinase PAK 6 (Homo sapiens) (UniProt Q9NQU5); details: at 0.1 µM;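 also: mean PAK6 inhibition reported from the GSK PKIS screen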
Chain of Serine/threonine-protein kinase PAK 6 (Homo sapiens) (Q9NQU5 whole entry, looked up): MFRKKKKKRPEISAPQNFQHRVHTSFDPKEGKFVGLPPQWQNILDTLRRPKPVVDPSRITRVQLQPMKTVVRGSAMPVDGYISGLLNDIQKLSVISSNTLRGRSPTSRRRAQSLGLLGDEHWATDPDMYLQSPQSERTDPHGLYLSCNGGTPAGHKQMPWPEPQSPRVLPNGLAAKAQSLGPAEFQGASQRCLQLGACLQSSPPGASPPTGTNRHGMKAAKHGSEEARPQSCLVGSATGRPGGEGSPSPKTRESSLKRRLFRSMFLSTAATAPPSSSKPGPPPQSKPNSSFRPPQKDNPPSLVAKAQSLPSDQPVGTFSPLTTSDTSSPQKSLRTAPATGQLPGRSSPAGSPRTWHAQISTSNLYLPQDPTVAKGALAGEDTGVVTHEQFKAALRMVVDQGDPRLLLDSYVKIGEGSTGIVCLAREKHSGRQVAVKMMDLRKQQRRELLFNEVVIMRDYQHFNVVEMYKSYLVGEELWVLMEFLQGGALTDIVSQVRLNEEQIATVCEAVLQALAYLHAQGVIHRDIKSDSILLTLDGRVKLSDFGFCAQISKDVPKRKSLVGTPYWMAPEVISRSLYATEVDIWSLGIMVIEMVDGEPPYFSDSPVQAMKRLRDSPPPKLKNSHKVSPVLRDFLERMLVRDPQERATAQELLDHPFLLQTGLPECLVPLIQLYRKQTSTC

Chain of Serine/threonine-protein kinase PAK 1 (Homo sapiens) (Q13153 whole entry): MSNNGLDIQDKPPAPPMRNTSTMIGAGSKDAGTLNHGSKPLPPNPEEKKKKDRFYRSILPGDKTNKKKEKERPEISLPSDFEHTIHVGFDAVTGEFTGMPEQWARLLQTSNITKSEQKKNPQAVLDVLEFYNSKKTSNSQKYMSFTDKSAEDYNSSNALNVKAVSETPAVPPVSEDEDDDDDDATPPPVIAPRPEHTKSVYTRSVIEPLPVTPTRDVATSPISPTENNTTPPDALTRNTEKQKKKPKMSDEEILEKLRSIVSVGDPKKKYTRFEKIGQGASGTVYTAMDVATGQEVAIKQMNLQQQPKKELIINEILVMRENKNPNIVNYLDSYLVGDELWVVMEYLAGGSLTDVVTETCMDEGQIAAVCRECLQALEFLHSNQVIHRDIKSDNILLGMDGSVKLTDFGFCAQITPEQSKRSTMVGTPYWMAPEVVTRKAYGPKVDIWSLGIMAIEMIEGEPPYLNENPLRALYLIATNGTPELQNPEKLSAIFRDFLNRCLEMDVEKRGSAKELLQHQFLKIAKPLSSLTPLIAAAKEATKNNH
Chain of Serine/threonine-protein kinase PAK 2 (Homo sapiens) (Q13177 whole entry): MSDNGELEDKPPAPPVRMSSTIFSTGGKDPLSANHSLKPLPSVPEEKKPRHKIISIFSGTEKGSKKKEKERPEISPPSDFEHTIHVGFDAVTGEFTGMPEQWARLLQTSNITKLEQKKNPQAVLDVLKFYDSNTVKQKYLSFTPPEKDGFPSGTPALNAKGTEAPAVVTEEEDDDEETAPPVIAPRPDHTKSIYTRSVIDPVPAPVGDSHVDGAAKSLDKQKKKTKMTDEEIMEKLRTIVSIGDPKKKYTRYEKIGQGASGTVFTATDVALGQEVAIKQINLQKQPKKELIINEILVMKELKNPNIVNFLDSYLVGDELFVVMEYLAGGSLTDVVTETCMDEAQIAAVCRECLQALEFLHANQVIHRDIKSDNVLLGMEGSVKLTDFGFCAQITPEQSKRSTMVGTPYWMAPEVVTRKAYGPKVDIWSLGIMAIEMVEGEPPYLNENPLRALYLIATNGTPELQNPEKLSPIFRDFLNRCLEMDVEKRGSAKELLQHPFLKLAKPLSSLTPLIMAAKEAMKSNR
Chain of Serine/threonine-protein kinase 26 (Homo sapiens) (Q9P289 2-416 limits assumed): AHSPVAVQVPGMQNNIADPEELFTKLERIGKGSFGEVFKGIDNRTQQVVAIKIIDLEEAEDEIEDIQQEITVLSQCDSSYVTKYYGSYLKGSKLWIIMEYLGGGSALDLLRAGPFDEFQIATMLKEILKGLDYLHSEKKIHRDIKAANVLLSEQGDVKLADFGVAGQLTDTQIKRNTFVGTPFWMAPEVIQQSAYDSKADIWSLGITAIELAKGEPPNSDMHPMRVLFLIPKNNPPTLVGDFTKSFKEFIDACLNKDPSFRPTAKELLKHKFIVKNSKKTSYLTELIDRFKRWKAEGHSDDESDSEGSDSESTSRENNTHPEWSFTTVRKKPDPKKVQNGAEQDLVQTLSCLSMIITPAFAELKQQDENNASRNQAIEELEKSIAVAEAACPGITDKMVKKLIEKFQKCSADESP
Chain of Serine/threonine-protein kinase PAK 5 (Homo sapiens) (Q9P286 whole entry, looked up): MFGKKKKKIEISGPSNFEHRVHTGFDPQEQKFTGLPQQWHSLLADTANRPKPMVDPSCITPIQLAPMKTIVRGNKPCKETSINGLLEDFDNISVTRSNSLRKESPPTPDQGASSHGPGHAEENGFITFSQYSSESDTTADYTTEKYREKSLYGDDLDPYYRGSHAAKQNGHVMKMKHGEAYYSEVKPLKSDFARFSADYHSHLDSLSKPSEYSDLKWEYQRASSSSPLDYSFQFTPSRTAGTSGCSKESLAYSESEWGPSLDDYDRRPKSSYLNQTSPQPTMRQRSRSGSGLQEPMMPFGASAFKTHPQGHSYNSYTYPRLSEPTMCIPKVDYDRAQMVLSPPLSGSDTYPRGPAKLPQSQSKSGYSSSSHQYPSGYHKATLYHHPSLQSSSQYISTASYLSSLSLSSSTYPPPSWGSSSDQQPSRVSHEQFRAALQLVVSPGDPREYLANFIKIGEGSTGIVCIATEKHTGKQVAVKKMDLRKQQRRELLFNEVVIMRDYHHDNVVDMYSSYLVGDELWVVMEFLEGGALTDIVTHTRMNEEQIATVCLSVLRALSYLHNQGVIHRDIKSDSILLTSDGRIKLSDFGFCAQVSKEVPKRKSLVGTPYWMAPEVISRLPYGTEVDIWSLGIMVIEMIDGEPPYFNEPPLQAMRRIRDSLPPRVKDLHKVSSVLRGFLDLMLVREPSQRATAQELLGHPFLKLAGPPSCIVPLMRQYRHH
Chain of Serine/threonine-protein kinase PAK 3 (Homo sapiens) (O75914 whole entry, looked up): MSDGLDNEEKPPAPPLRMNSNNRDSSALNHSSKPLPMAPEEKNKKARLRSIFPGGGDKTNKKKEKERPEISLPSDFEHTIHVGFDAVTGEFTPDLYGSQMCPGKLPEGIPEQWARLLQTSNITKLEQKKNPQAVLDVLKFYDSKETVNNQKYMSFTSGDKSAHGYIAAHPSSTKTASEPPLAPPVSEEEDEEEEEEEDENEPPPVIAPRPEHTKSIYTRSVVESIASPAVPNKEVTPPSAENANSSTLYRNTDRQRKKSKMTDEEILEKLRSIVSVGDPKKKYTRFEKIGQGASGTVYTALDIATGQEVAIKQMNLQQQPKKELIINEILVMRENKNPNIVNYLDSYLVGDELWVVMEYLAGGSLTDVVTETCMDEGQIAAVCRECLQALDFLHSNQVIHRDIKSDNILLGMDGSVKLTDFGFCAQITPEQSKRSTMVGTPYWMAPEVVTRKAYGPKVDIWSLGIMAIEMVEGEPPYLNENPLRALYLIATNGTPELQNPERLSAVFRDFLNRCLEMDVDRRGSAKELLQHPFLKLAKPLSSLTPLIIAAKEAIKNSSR

N#Cc1c(NC(=O)CN2CCOCC2)sc2c1CCCC2
inhibition [1]: -0.59%
inhibition [2]: 8.81%
inhibition [3]: 4.43%
inhibition [4]: 1.25%
inhibition [5]: 0.76%
inhibition [6]: 3.48%
inhibition [7]: 4.91%
inhibition [8]: 2.38%
inhibition [9]: 3.24%
inhibition [10]: 0.72%

NS(=O)(=O)c1ccc(Nc2ncc(-c3ccccc3)o2)cc1
inhibition [1]: -2.5%
inhibition [2]: 4.04%
inhibition [3]: 7.88%
inhibition [4]: 2.52%
inhibition [5]: 1.78%
inhibition [6]: 4.23%
inhibition [7]: 5.19%
inhibition [8]: 8.88%
inhibition [9]: 9.45%
inhibition [10]: -1.35%

COc1ccc2[nH]c3c4[nH]c5ccc(OC)cc5c4c4c(c3c2c1)C(=O)NC4=O
inhibition [1]: 14%
inhibition [2]: 5.41%
inhibition [3]: 7.72%
inhibition [4]: 1.43%
inhibition [5]: 3.51%
inhibition [6]: 4%
inhibition [7]: 5.61%
inhibition [8]: 5.43%
inhibition [9]: 4.46%
inhibition [10]: 4.49%

CCn1c(-c2nonc2N)nc2c(C#CC(C)(C)O)ncc(OC3CCNCC3)c21
inhibition [1]: 4.19%
inhibition [2]: 2.8%
inhibition [3]: 8.91%
inhibition [4]: 1.98%
inhibition [5]: 13.5%
inhibition [6]: 2.99%
inhibition [7]: 8.39%
inhibition [8]: 34.6%
inhibition [9]: 80.1%
inhibition [10]: 14.6%

CN1CCC(n2cnc(-c3ccc(F)cc3)c2-c2ccnc(Nc3ccccc3)n2)CC1
inhibition [1]: 5.17%
inhibition [2]: 1.24%
inhibition [3]: 4.02%
inhibition [4]: 0.86%
inhibition [5]: -0.38%
inhibition [6]: 2.18%
inhibition [7]: 2.38%
inhibition [8]: -3.93%
inhibition [9]: 4.44%
inhibition [10]: -9.85%

Nc1ncc(-c2cccc(S(N)(=O)=O)c2)c2scc(-c3ccc(F)c(Cl)c3)c12
inhibition [1]: 2.44%
inhibition [2]: 3.95%
inhibition [3]: 5.65%
inhibition [4]: 3.24%
inhibition [5]: 1.78%
inhibition [6]: 5.21%
inhibition [7]: 3.51%
inhibition [8]: 4.11%
inhibition [9]: 3.74%
inhibition [10]: -2.3%

O=S(=O)(CCNCc1ccc(-c2ccc3ncnc(Nc4ccc(OCc5cccc(F)c5)c(Cl)c4)c3c2)o1)c1ccccc1
inhibition [1]: -0.49%
inhibition [2]: 10%
inhibition [3]: 7.19%
inhibition [4]: 2.7%
inhibition [5]: 3.71%
inhibition [6]: 6.62%
inhibition [7]: 5.75%
inhibition [8]: 4.32%
inhibition [9]: 5.17%
inhibition [10]: 0.2%

Cc1cccc2c1NC(=O)/C2=N\Nc1ccc(S(N)(=O)=O)cc1
inhibition [1]: -4.46%
inhibition [2]: 7.85%
inhibition [3]: 5.96%
inhibition [4]: 2.44%
inhibition [5]: 1.43%
inhibition [6]: 3.43%
inhibition [7]: 3.88%
inhibition [8]: 11.2%
inhibition [9]: 2.81%
inhibition [10]: 3.7%

COC(=O)Nc1nc2ccc(Oc3ccc(NC(=O)Nc4cccc(Cl)c4)cc3)cc2[nH]1
inhibition [1]: 1.03%
inhibition [2]: 5.21%
inhibition [3]: 1.37%
inhibition [4]: -0.81%
inhibition [5]: 0.02%
inhibition [6]: 1.03%
inhibition [7]: 2.18%
inhibition [8]: 2.63%
inhibition [9]: 3.67%
inhibition [10]: -3.19%

CC(C)COC(=O)c1ccc2c(c1)/C(=C/Nc1ccc(S(N)(=O)=O)cc1)C(=O)N2
inhibition [1]: 10.7%
inhibition [2]: -0.34%
inhibition [3]: 1.52%
inhibition [4]: -2.84%
inhibition [5]: 0.1%
inhibition [6]: -2.65%
inhibition [7]: -0.22%
inhibition [8]: -0.7%
inhibition [9]: 5.79%
inhibition [10]: 11.9%

O=C(Nc1n[nH]c2cc(-c3ccc(F)cc3)ccc12)C1CC1
inhibition [1]: -1.27%
inhibition [2]: 5.64%
inhibition [3]: 5.57%
inhibition [4]: 1.33%
inhibition [5]: 0.78%
inhibition [6]: 3.25%
inhibition [7]: 3.1%
inhibition [8]: 4.4%
inhibition [9]: -1.87%
inhibition [10]: 2.33%

CCn1cc(-c2ccnc3[nH]ccc23)c(-c2cccc(NC(=O)Nc3ccc(OCc4ccccc4)cc3)c2)n1
inhibition [1]: -5.19%
inhibition [2]: 0.97%
inhibition [3]: 0.73%
inhibition [4]: -0.8%
inhibition [5]: -0.35%
inhibition [6]: 1.3%
inhibition [7]: 1.28%
inhibition [8]: -1.74%
inhibition [9]: -3.66%
inhibition [10]: 5.15%

COc1cccc(-n2ncc3c(N/N=C/c4ccc(F)cc4)ncnc32)c1
inhibition [1]: -2.12%
inhibition [2]: 4.83%
inhibition [3]: 7.12%
inhibition [4]: 2.32%
inhibition [5]: 2.24%
inhibition [6]: 4.66%
inhibition [7]: 4.91%
inhibition [8]: 9.72%
inhibition [9]: 5.66%
inhibition [10]: 3.88%

Cc1cccc(Nc2ncc(-c3ccccc3)o2)c1
inhibition [1]: 1.87%
inhibition [2]: -2.05%
inhibition [3]: 3.35%
inhibition [4]: 0.94%
inhibition [5]: 2.06%
inhibition [6]: 2.83%
inhibition [7]: 5.76%
inhibition [8]: 1.42%
inhibition [9]: 10.2%
inhibition [10]: -4.69%

CN(C)CCOc1ccc(-c2nc(-c3ccncc3)c(-c3ccc4c(c3)CC/C4=N\O)[nH]2)cc1
inhibition [1]: -0.6%
inhibition [2]: 4.61%
inhibition [3]: 9.24%
inhibition [4]: 2.66%
inhibition [5]: 2.42%
inhibition [6]: 3.85%
inhibition [7]: 4.82%
inhibition [8]: 7.4%
inhibition [9]: 7.07%
inhibition [10]: -7.61%

CCn1c(-c2nonc2N)nc2c(C#CC(C)(C)O)nc(OC[C@H](N)c3ccccc3)cc21
inhibition [1]: 28.1%
inhibition [2]: 1.29%
inhibition [3]: 3.91%
inhibition [4]: 1.1%
inhibition [5]: 10.9%
inhibition [6]: 2.18%
inhibition [7]: 4.83%
inhibition [8]: 37.3%
inhibition [9]: 70.9%
inhibition [10]: 49.4%

CCOc1ccc2c(-c3ccnc(Nc4cccc(C(F)(F)F)c4)n3)cnn2n1
inhibition [1]: 0.13%
inhibition [2]: 4.57%
inhibition [3]: 3.75%
inhibition [4]: -0.07%
inhibition [5]: -0.6%
inhibition [6]: 3.17%
inhibition [7]: 2.39%
inhibition [8]: 0.65%
inhibition [9]: -0.74%
inhibition [10]: -3.86%

COc1cc(N2CCN(C(C)C)CC2)ccc1Nc1nc(Nc2ccc(F)cc2C(N)=O)c2cc[nH]c2n1
inhibition [1]: 2.73%
inhibition [2]: 3.63%
inhibition [3]: 7.46%
inhibition [4]: 0.48%
inhibition [5]: 2.24%
inhibition [6]: 2.9%
inhibition [7]: 6.18%
inhibition [8]: 8.18%
inhibition [9]: 27.4%
inhibition [10]: -5.81%

c1ccc(COc2ccc(Nc3ncnc4ccc(-c5ccco5)cc34)cc2)cc1
inhibition [1]: 1.35%
inhibition [2]: 5.7%
inhibition [3]: 3.88%
inhibition [4]: -0.79%
inhibition [5]: -0.42%
inhibition [6]: 0.44%
inhibition [7]: 1.49%
inhibition [8]: -1.27%
inhibition [9]: -4.07%
inhibition [10]: 3.06%

N#Cc1c(NC(=O)c2ccc(F)cc2)sc2c1CCCC2
inhibition [1]: 2.43%
inhibition [2]: -0.82%
inhibition [3]: 3.8%
inhibition [4]: 0.64%
inhibition [5]: 0.15%
inhibition [6]: 1.5%
inhibition [7]: 1.26%
inhibition [8]: -0.93%
inhibition [9]: -0.51%
inhibition [10]: -7.52%

CC(=O)Nc1cccc(C#Cc2cncnc2Nc2ccc(OCc3cccc(F)c3)c(Cl)c2)c1
inhibition [1]: -0.92%
inhibition [2]: 3.48%
inhibition [3]: 6.05%
inhibition [4]: 2.19%
inhibition [5]: 1.41%
inhibition [6]: 2.92%
inhibition [7]: 3.79%
inhibition [8]: -5.54%
inhibition [9]: 1.62%
inhibition [10]: 2.97%

CC(C)(CO)CNC(=O)c1ccc2c(c1)/C(=N/Nc1ccc(S(N)(=O)=O)cc1)C(=O)N2
inhibition [1]: 7.27%
inhibition [2]: 3.17%
inhibition [3]: 3.48%
inhibition [4]: -1.4%
inhibition [5]: -0.42%
inhibition [6]: -1.02%
inhibition [7]: 0.96%
inhibition [8]: -0.42%
inhibition [9]: 0.12%
inhibition [10]: 2.03%

Fc1ccc(-c2nn3ccccc3c2-c2ccncc2)cc1
inhibition [1]: 2.42%
inhibition [2]: 3.29%
inhibition [3]: 1.62%
inhibition [4]: -0.13%
inhibition [5]: -0.1%
inhibition [6]: 1.29%
inhibition [7]: 1.75%
inhibition [8]: -0.38%
inhibition [9]: -4.35%
inhibition [10]: 4.75%

CCN(CC)S(=O)(=O)c1ccc(OC)c(Nc2ncc(-c3ccccc3)o2)c1
inhibition [1]: 2.13%
inhibition [2]: -1.78%
inhibition [3]: 3.9%
inhibition [4]: -0.97%
inhibition [5]: 0.12%
inhibition [6]: 0.22%
inhibition [7]: 1.76%
inhibition [8]: 8.61%
inhibition [9]: -0.8%
inhibition [10]: 5.19%

COc1ccc2c(-c3ccnc(Nc4cccc(OC(F)(F)F)c4)n3)cnn2n1
inhibition [1]: -3.1%
inhibition [2]: 8.76%
inhibition [3]: 7.47%
inhibition [4]: 4.37%
inhibition [5]: 2.6%
inhibition [6]: 5.69%
inhibition [7]: 5.05%
inhibition [8]: 8.06%
inhibition [9]: 5.84%
inhibition [10]: 5.76%

COc1ccc(-c2cc(-c3c[nH]nc3-c3ccccn3)ccn2)cc1
inhibition [1]: -0.46%
inhibition [2]: 0.78%
inhibition [3]: 3.96%
inhibition [4]: 2.66%
inhibition [5]: 1.63%
inhibition [6]: 5.46%
inhibition [7]: 5.49%
inhibition [8]: 3.54%
inhibition [9]: 1.94%
inhibition [10]: 6.89%

Clc1ccc(-c2nn3ncccc3c2-c2ccnc(Nc3ccccc3)n2)cc1
inhibition [1]: 2.44%
inhibition [2]: 2.29%
inhibition [3]: -0.81%
inhibition [4]: 1.12%
inhibition [5]: -0.15%
inhibition [6]: 0.58%
inhibition [7]: 0.87%
inhibition [8]: 7.85%
inhibition [9]: -0.84%
inhibition [10]: 7.89%

Cc1ccc2c(-c3ccnc(Nc4ccccc4)n3)c(-c3ccc(F)cc3)nn2n1
inhibition [1]: 0%
inhibition [2]: 3.46%
inhibition [3]: 6.67%
inhibition [4]: 2.41%
inhibition [5]: 1.9%
inhibition [6]: 3.55%
inhibition [7]: 4.22%
inhibition [8]: 8.15%
inhibition [9]: 2.93%
inhibition [10]: 1.48%

CC(=O)NCc1cccc(C#Cc2cncnc2Nc2ccc(OCc3cccc(F)c3)c(Cl)c2)c1
inhibition [1]: 2.49%
inhibition [2]: 4.19%
inhibition [3]: 4.46%
inhibition [4]: -0.34%
inhibition [5]: -0.13%
inhibition [6]: -0.22%
inhibition [7]: 0.22%
inhibition [8]: 2.64%
inhibition [9]: -5.66%
inhibition [10]: 3.99%

COC(=O)Nc1nc2ccc(S(=O)(=O)c3ccc(NC(=O)Nc4cc(C(F)(F)F)ccc4F)cc3)cc2[nH]1
inhibition [1]: -2.57%
inhibition [2]: 5.36%
inhibition [3]: 4.48%
inhibition [4]: 2.17%
inhibition [5]: 1.9%
inhibition [6]: 2.62%
inhibition [7]: 3.11%
inhibition [8]: -4.37%
inhibition [9]: -3.51%
inhibition [10]: -3.27%

FC(F)(F)c1cccc(-c2nn3ncccc3c2-c2ccnc(Nc3ccc4c(c3)OCCO4)n2)c1
inhibition [1]: 0.56%
inhibition [2]: 3.7%
inhibition [3]: 3.72%
inhibition [4]: 1.01%
inhibition [5]: 1.43%
inhibition [6]: 1.69%
inhibition [7]: 2.03%
inhibition [8]: -5.89%
inhibition [9]: -2.25%
inhibition [10]: -3.42%

CNC(=O)c1cncc(/C=C/c2ccccc2Cl)c1
inhibition [1]: 1.7%
inhibition [2]: 0.81%
inhibition [3]: 1.33%
inhibition [4]: 0.07%
inhibition [5]: -0.55%
inhibition [6]: 0.06%
inhibition [7]: 0.54%
inhibition [8]: 6.76%
inhibition [9]: 4.3%
inhibition [10]: 8.93%

CCCN1CCC(c2ccc(Nc3nc(Nc4cc(F)ccc4C(N)=O)c4cc[nH]c4n3)c(OC)c2)CC1
inhibition [1]: 0.06%
inhibition [2]: 5.31%
inhibition [3]: 3.04%
inhibition [4]: 1.19%
inhibition [5]: 2.08%
inhibition [6]: 4.32%
inhibition [7]: 5.21%
inhibition [8]: 1.36%
inhibition [9]: 22.6%
inhibition [10]: -9.18%

COc1cc(/C=N/Nc2ncnc3[nH]ncc23)ccc1O
inhibition [1]: 5.4%
inhibition [2]: 1.82%
inhibition [3]: 6.64%
inhibition [4]: 2.22%
inhibition [5]: 1.35%
inhibition [6]: 4.08%
inhibition [7]: 4.44%
inhibition [8]: 10.5%
inhibition [9]: 11.8%
inhibition [10]: -5.57%

— ChEMBL document CHEMBL1961873, “Compounds: GSK PKIS; Assays: Nanosyn kinase panel” (2012)
